Only some compounds are listed: those with a hit (about 27% of all), similar ones and a draw of the others.
CYP2C19 inhib: inhibitors of human CYP2C19. P33261. CYP2C19 Supersomes, luciferin-H EGE luminescence, 30 min. inhibition, % at 5 µM. hit rate 21% among 96,000. AID 778;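 active = CYP2C19 inhibition above a set limit at 5 µM in the primary screen, cut at about 50% in these data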;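 note: plate controls were negative control wells for no effect and 2.5 mM tranylcypromine positive control for full effect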
Cav32 inh: inhibitors of human Cav3.2 T-type calcium channel; hit rate 4% among 100,000; Cav3.2-expressing cells, Fluo-4 calcium fluorescence FDSS; active compounds read low; B-score at 10 µM; O95180; AID 449739;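 active = single-dose well whose peak fluorescence ratio is a statistical outlier from its plate by either plate-standardised score or position-corrected B-score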
CYP2C9 inhib: blocks human cytochrome P450 2C9; P11712; CYP2C9 Supersomes, luciferin-H conversion, luminescence; inhibition, % at 5 µM; hit rate 20% among 96,000; AID 777;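 active = blocking of liver enzyme CYP2C9 beyond about 50% at 5 µM, limit read from the data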
CYP2C19 act: cytochrome P450 2C19 (human) activation | P33261 | recombinant CYP2C19, luciferin-H EGE luminescence; active compounds read high; 0 = fully inhibited enzyme, 1 = untreated enzyme | activation factor at 5 µM | 96,000 tested, under 10 active;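 active = activation factor of at least 2 at 5 µM in the primary screen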;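 note: 0 = wells with 2.5 mM tranylcypromine and 1 = vehicle-only wells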
CYP2C9 activ: CYP2C9 (human) activation | recombinant CYP2C9, luciferin-H conversion, luminescence; active compounds read high; factor 1 = untreated enzyme, 0 = blocked | activation factor at 5 µM | hit rate 1.4% among 96,000 | AID 1024;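 active = activation factor of 2 or more for CYP2C9 at a 5 µM dose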;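 note: 0 = sulfaphenazole-blocked wells and 1 = vehicle-only wells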
Active calls of the source: *; . = no result shown.

SMILES	CYP2C19 inhib	Cav32 inh	CYP2C9 inhib	CYP2C19 act	CYP2C9 activ
COC(=O)c1ccc(NC(=O)Cn2nc(SC)n(N)c2=S)cc1	23	.	8	0.8	0.9
O=C(c1ccco1)N1CCN(C(=O)c2ccccc2OC(=O)C23CC4CC(CC(C4)C2)C3)CC1	79*	-3.2	65*	0.2	0.3
Cn1c(Cc2ccccc2)nnc1SCC(=O)c1ccc(Br)s1	75*	-0.66	70*	0.2	0.3
COc1ccc(NC(=O)CSc2nccc(C)n2)cc1	51*	-0.55	-4	0.5	1
CCOc1cc(C2C(C(=O)OC)=C(C)N=C3SCCC(=O)N32)ccc1OC(C)=O (stereo not drawn)	35	-0.75	30	0.6	0.7
CCOC(=O)C(NC(C)=O)C(OC(C)=O)c1cccc(N(CCO)CCO)c1 (stereo not drawn)	-2	-0.024	0	1	1
Cc1ccccc1NC(=O)c1csc2c1CCCC2	20	-1.3	-6	0.8	1.1
Cc1ccc(NC(=O)CCC(=O)c2cccs2)cc1	82*	0.58	41	0.2	0.6
COc1ccc(C(CC(=O)N2CCCC(C)C2)c2c(OC)cc(OC)c3ccc(=O)oc23)cc1 (stereo not drawn)	.	0.0059	.	.	.
O=c1[nH]c2ccc(S(=O)(=O)N3CCC(Cc4ccccc4)CC3)cc2o1	2	1.7	-88	1	1.9
CCC(=O)Nc1cc(C(F)(F)F)ccc1N1CCOCC1	32	0.00077	30	0.7	0.7
O=C1C2Sc3[nH]c(=O)sc3C(c3ccccc3)C2C(=O)N1c1ccc(Cl)cc1 (stereo not drawn)	67*	-2.5	52*	0.3	0.5
COc1ccccc1-c1nnc(N(C)C(=O)C2CCCO2)s1 (stereo not drawn)	31	0.037	-19	0.7	1.2
CN(C)NC1CCS(=O)(=O)C1 (stereo not drawn)	-4	0.49	-6	1	1.1
Cc1ccc(C(=O)Oc2ccc(C(=O)COC(=O)C3CC(=O)N(Cc4ccco4)C3)cc2)cc1 (stereo not drawn)	.	0.21	.	.	.
Cc1ccc(-n2nnnc2SC(C)C(=O)Nc2ccc(Cl)cn2)cc1 (stereo not drawn)	30	-4.1*	43	0.7	0.6
Cc1cc(NC(=O)C(C)C)ncc1NC(=O)Cc1ccccc1	-8	-4*	-5	1.1	1
CC1=NC(C(F)(F)F)(C(F)(F)F)C(C#N)=C(C)N1	69*	0.15	0	0.3	1
Cc1ccc(NC(=O)CN2CCC(C(=O)c3ccc(F)cc3)CC2)cc1	.	-5.2*	.	.	.
CC(C)Cn1c(SC(C)C(=O)Nc2ccc3c(c2)OCCO3)nc2ccccc2c1=O (stereo not drawn)	83*	-3	93*	0.2	0.1
Cc1cc(=O)oc2cc(OCC3CC(c4ccccc4)=NO3)ccc12 (stereo not drawn)	43	-0.61	51*	0.6	0.5
COc1ccc2c(c1)C1(Nc3ccccc3C(=O)N1c1ccccc1)C(=O)N2 (stereo not drawn)	27	0.11	87*	0.7	0.1
O=C1c2ccccc2C(=O)N1Cc1nc2ccccc2o1	64*	0.061	-16	0.4	1.2
Cn1ccnc1SCC(=O)NC12CC3CC(CC(C3)C1)C2	92*	-1.9	5	0.1	0.9
C=CCOC(=O)COc1ccc2c(C)c(C)c(=O)oc2c1	55*	1.2	-42	0.4	1.4
SMILES	CYP2C19 inhib	Cav32 inh	CYP2C9 inhib	CYP2C19 act	CYP2C9 activ
CC(C)n1nc(C(=O)Nc2nnc(SCc3c(Cl)cccc3Cl)s2)c2ccccc2c1=O	66*	-1.9	86*	0.3	0.1
COc1ccc(S(=O)(=O)NCC(=O)N(CC(=O)NCC2CCCO2)c2cc(C)ccc2C)cc1 (stereo not drawn)	17	-0.28	12	0.8	0.9
Cc1ccccc1OCC(=O)N/N=C/c1cccn1C	29	0.24	-4	0.7	1
CCn1c(SCC(=O)Nc2nnc(C)s2)nnc1-c1ccncc1	10	0.63	-1	0.9	1
Cc1cccc(Nc2nc(-c3c(C)nc4ccccn34)cs2)c1	33	0.075	61*	0.7	0.4
O=C(NC(=Nc1ccccc1)N1CCOCC1)Nc1ccccc1	55*	0.9	56*	0.5	0.4
Cc1ccc(N2C(=O)C3Sc4[nH]c(=O)sc4C(c4ccccc4)C3C2=O)cc1 (stereo not drawn)	37	-0.051	43	0.6	0.6
C/C(=N\NC(N)=O)c1ccc(Cl)cc1	15	.	16	0.9	0.8
CCCCNC(=O)c1ccc(CS(=O)(=O)c2cccc(C(F)(F)F)c2)o1	71*	-0.064	-30	0.3	1.3
Cc1ccc(S(=O)(=O)NC(=O)c2ccc(Br)o2)cc1	.	0.25	.	.	.
COc1ccc(-c2cc(C(=O)N3CC4(C)CC3CC(C)(C)C4)no2)cc1 (stereo not drawn)	8	-1.4	27	0.9	0.7
CC(C)(C)NC(=O)CN(C(=O)Cn1nnc(-c2ccccc2F)n1)c1cccc2c1CCCC2	57*	-3.1*	88*	0.4	0.1
C[C@@H]1NC(=O)c2cc([N+](=O)[O-])cc(I)c2OCC[C@@H](C(=O)NC(CC(=O)O)C(N)=O)NC(=O)[C@H](CCC(=O)O)NC1=O (stereo partly drawn)	.	-0.026	.	.	.
COc1ccc(C(CCN2CCCC(C)C2)c2c(OC)cc(OC)c3c2OC(=O)CC3c2cc(OC)c(OC)c(OC)c2)cc1 (stereo not drawn)	.	-0.98	.	.	.
CCOc1ccccc1C1CC(=O)Nc2cc3c(cc21)OCO3 (stereo not drawn)	98*	-2.6	66*	0	0.3
O=C(Nc1nnc(COc2ccc(Cl)cc2)s1)c1cccs1	22	0.066	55*	0.8	0.5
CCOC(=O)N1CCN(CCC(=O)Nc2ccc(Br)cc2)CC1	92*	0.12	95*	0.1	0.1
CC(C)c1ccc(NC(=O)CN(Cc2ccccc2)S(C)(=O)=O)cc1	.	-2.6	.	.	.
COCCNC(=O)CSc1nc2ccccc2c(=O)n1-c1cccc(OC)c1	82*	-0.0069	65*	0.2	0.3
Cc1cc(C)nc(N2CCCC(C(=O)Nc3nnc(C(C)C)s3)C2)n1 (stereo not drawn)	.	1.2	.	.	.
CCC(=O)c1cc2c(cc1NC(=O)c1ccccc1)OCCO2	11	0.68	36	0.9	0.6
CCc1cc2c(CN3CCN(CCO)CC3)cc(=O)oc2cc1O	6	.	-35	0.9	1.3
CC(C)C1N=C(c2ccc3c(c2)OCO3)CC(c2ccccc2O)N1 (stereo not drawn)	54*	-1.8	61*	0.5	0.4
CCc1c(C)c(C#N)c2nc3ccccc3n2c1NCCN(C)C	4	2.4	22	1	0.8
O=C(CNS(=O)(=O)c1cccs1)N1CCc2ccccc2C1	53*	.	-13	0.5	1.1
Cc1ccc(CN2CCN(C(=O)c3ccco3)CC2)cc1	.	0.83	.	.	.
Cn1nnnc1SCC(=O)c1cccs1	9	0.24	4	0.9	1
O=C(NCc1ccccc1)c1ccc(-c2ccccc2F)o1	62*	-4.2*	48	0.4	0.5
CCOc1ccc(C(=O)Nc2cnn(Cc3ccc(Cl)c(Cl)c3)c2)cc1	36	-2.2	20	0.6	0.8
COc1cc(OC)cc(C(=O)Nn2cc(C(=O)N3CCN(C)CC3)c3ccccc3c2=O)c1	11	0.98	58*	0.9	0.4

High-throughput results: PubChem, several laboratories
